Measurements: PubChem BioAssay (Tox21)
Records with an inconclusive call do not appear. Active and inactive are the calls of the source. Unless noted, calls come from the whole dose curve.

Experiments:
[1] = Nuclear factor erythroid 2-related factor 2/antioxidant responsive element (Nrf2/ARE) small molecule agonists: qHTS cell viability counter screen in human keratinocytes (AID 1919968; active = well fitted curve in the direction sought with a large enough effect in the repeat runs; an effect the other way counts as inactive or inconclusive; note: nearly all actives have a fitted effect of over 55% in size)
Outline: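 In human HaCaT keratinocytes stably expressing an ARE-driven luciferase, compound exposure lasted 23 h at 37 C under 5% CO2. Viable cells are quantified with a protease-based fluorogenic reagent (CellTiter-Fluor) read 1 h after addition.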

[2] = target: Gonadotropin-releasing hormone receptor (Homo sapiens) (UniProt P30968); test: Human gonadotropin-releasing hormone receptor (GnRHR) small molecule agonists, calcium flux assay in GnRHR-HEK293 cells (AID 1920063); note: nearly all actives have a fitted effect of over 35% in size
Outline: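 Intracellular calcium rise is the read-out: engineered human GnRHR HEK293 cells, dye-loaded, are exposed to DMSO-dissolved compounds and fluorescence at Ex/Em 480/540 is tracked for 3 min.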

[3] = target: KiSS-1 receptor (Homo sapiens) (UniProt Q969F8); test: Human kisspeptin (KISS1R) small molecule agonists, calcium flux assay in KISS1R-HEK293 cells (AID 1920064; active = well fitted curve in the direction sought with a large enough effect in the repeat runs; an effect the other way counts as inactive or inconclusive)
Outline: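 Concentration-response testing used 15 concentrations in triplicate on human KISS1R-expressing HEK293 cells. Calcium-dependent fluorescence (Ex/Em 480/540) was followed kinetically for 3 min after compound transfer.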

[4] = G protein-coupled receptor (GPCR) small molecule agonists, calcium flux assay: HEK293 wild type cell line counter screen (AID 1920065)
Outline: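 Fluorescence intensity signals activation. After overnight (18 h) culture and a 1 h calcium dye load at 37 C, compounds are added by pin tool and the plate read at 480/540 nm for 3 min in 1 s steps.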

[5] = p53 small molecule agonists, cell-based qHTS assay with human liver microsomes (AID 1963577)
Outline: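 Fluorescence of the beta-lactamase reporter in p53RE-bla cells, detected with LiveBLAzer substrate (2 h, room temperature, dark), served as the read-out after 16 h compound exposure at 37 C with human liver microsomes and NADPH, each 0.5 mg/mL final.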

[6] = p53 small molecule agonists, cell-based qHTS assay with rat liver microsomes (AID 1963578)
Outline: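 Cells carrying a p53 response element–beta-lactamase reporter were plated and rested 5 h, then dosed with compound in DMSO plus rat liver microsomes and NADPH, each at 0.5 mg/mL final. After 16 h at 37 C, LiveBLAzer substrate was added for 2 h.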

[7] = p53 small molecule agonists, cell-based qHTS assay with rat liver microsomes: qHTS cell viability counter screen (AID 1963580); note: nearly all actives have a fitted effect of over 45% in size
Outline: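 Rat liver microsome (0.5 mg/mL final) and NADPH (0.5 mg/mL final) co-incubation with compounds for 16 h at 37 C on HCT-116 p53RE-bla cells; cytotoxicity taken from intracellular ATP luminescence.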

[8] = p53 small molecule agonists, cell-based qHTS assay: qHTS cell viability counter screen (AID 1963581); note: nearly all actives have a fitted effect of over 45% in size
Outline: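 Luminescence from CellTiter-Glo, reflecting ATP content, serves as the cytotoxicity measure; it is taken after the 2 h reporter substrate step in HCT-116 p53RE-bla cells dosed for 16 h at 37 C.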

[9] = p53 small molecule agonists, cell-based qHTS assay (AID 1963582; active = well fitted activation curve with a large enough effect in the signal ratio in the repeat runs, not every such curve was filed as active; the % refers to the signal ratio)
Outline: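 After plating, p53RE-bla cells sat 5 h in the incubator; compounds or DMSO vehicle were pinned in; a 16 h incubation at 37 C followed; FRET substrate was added and, 2 h later at RT, fluorescence was measured.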

[10] = target: 5-hydroxytryptamine receptor 2A (Homo sapiens) (UniProt P28223); test: 5-hydroxytryptamine receptor 2A (HTR2A) small molecule antagonists, cell-based qHTS assay (AID 1963586); note: nearly all actives have a fitted effect of over 45% in size
Outline: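 CHO cells stably expressing human HTR2A were plated for 18 h at 37 C, then loaded with calcium dye for 1 h. Compounds were preincubated 5 min at room temperature before DOI (4 nM solution) was added. Kinetic fluorescence was read for 3 min.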

[11] = target: 5-hydroxytryptamine receptor 2A (Homo sapiens) (UniProt P28223); test: 5-hydroxytryptamine receptor 2A (HTR2A) small molecule agonists, cell-based qHTS assay (AID 1963587); note: nearly all actives have a fitted effect of over 30% in size
Outline: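 Kinetic calcium-flux fluorescence (2 min, 1 sec intervals) after compound addition in agonist mode. HTR2A-CHO cells were cultured 18 h, then dye-loaded 1 h at 37 C.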

[12] = target: Muscarinic acetylcholine receptor M1 (Homo sapiens) (UniProt P11229); test: Cholinergic receptor muscarinic 1 (CHRM1) small molecule antagonists, cell-based qHTS assay (AID 1963588); note: nearly all actives have a fitted effect of over 40% in size
Outline: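 Compounds were tested at 15 concentrations in three independent runs. Dye-loaded CHRM1-CHO cells were exposed 5 min at room temperature before stimulation by acetylcholine added at 50nM. Intracellular calcium was read kinetically on FDSS for 3 min.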

[13] = target: Muscarinic acetylcholine receptor M1 (Homo sapiens) (UniProt P11229); test: Cholinergic receptor muscarinic 1 (CHRM1) small molecule agonists, cell-based qHTS assay (AID 1963589); note: nearly all actives have a fitted effect of over 35% in size
Outline: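 Fluorescent calcium dye reports M1 activation in stably transfected CHO cells. Compounds, 15 concentrations, added after 1 h dye loading at 37 C; kinetic reading at 1 sec intervals.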

[14] = cAMP Responsive Elements (CRE) small molecule agonists, cell-based qHTS assay (AID 1963590)
Outline: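 Compound exposure lasted 3 h at 37 C/5% CO2 in CRE-bla HEK 293T cells grown in assay medium with 10% dialyzed FBS and 25 mM HEPES. Reporter signal came from LiveBLAzer B/G FRET substrate, 2 h, room temperature.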

[15] = cAMP Responsive Elements (CRE) small molecule antagonists, cell-based qHTS assay (AID 1963591; active = well fitted inhibition curve with a large enough effect in the signal ratio in the repeat runs, not every such curve was filed as active; the % refers to the signal ratio)
Outline: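 Stimulation used NKH477 at a final 0.25 uM for 3 h in compound-treated CRE-bla HEK293T cells, seeded 18 h beforehand. Reporter activity was measured with LiveBLAzer B/G FRET substrate after 2 h at room temperature.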

[16] = target: Beta-2 adrenergic receptor (Homo sapiens) (UniProt P07550); test: Adrenergic beta2 receptor (ADRB2) small molecule antagonists, cell-based qHTS assay (AID 1963592); note: series mostly up to about 92 µM; nearly all actives have a fitted effect of over 50% in size
Outline: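 Assay format: CHO-ADRB2 cells, 18-20hr seeding at 37C/5% CO2, then compound plus 1nM isoproterenol agonist mix for 0.5hr RT. Homogeneous time-resolved fluorescence cAMP detection after 1hr, expressed as 665/615 nm ratio.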

[17] = target: D(2) dopamine receptor (Homo sapiens) (UniProt P14416); test: Dopamine D2 receptor (DRD2) small molecule agonists, cell-based qHTS assay (AID 1963594); note: nearly all actives have a fitted effect of over 35% in size
Outline: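 cAMP accumulation in DRD2-HEK293 cells measured by HTRF after 1 h detection; compounds added 10 min before NKH477 (200nM […]) forskolin-analogue stimulation, 30 min at room temperature, with Ro20-1724 present at 0.1 mM final.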

[18] = target: D(2) dopamine receptor (Homo sapiens) (UniProt P14416); test: Dopamine D2 receptor (DRD2) small molecule antagonists, cell-based qHTS assay (AID 1963595; active = well fitted inhibition curve with a large enough effect in the signal ratio in the repeat runs, with a control signal flat; the % refers to the signal ratio)
Outline: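 Stable D2 receptor HEK293 line, 24 h after seeding. Compound preincubated 10 min, then quinpirole (12 nM) with forskolin analogue NKH477 (200 nM), 30 min, room temperature. Detection by time-resolved FRET of cAMP.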

[19] = target: Beta-2 adrenergic receptor (Homo sapiens) (UniProt P07550); test: Adrenergic beta2 receptor (ADRB2) small molecule agonists, cell-based qHTS assay (AID 1963593);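 note: CHO cells stably overexpressing human ADRB2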
Outline: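 CHO cells stably over-expressing ADRB2 were plated overnight at 37C, then dosed with compounds plus a stimulation mix containing 100uM IBMX and 25uM Ro-20-1724 for 0.5hr at room temperature. cAMP was measured by HTRF competition, 1hr.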

Measured: Potency

Sequence of Beta-2 adrenergic receptor (Homo sapiens) (P07550 whole entry, looked up): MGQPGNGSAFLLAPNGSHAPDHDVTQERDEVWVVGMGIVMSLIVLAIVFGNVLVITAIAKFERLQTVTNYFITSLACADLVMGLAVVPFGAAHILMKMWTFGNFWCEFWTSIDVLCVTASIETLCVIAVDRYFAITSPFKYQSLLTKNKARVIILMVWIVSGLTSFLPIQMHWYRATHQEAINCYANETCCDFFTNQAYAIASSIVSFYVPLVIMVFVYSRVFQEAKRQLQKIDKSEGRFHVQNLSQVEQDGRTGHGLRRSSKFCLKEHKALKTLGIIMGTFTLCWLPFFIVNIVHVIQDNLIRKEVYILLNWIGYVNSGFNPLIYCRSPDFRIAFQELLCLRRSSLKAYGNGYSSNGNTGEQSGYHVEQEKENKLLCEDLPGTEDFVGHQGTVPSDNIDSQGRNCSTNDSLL
Sequence of Muscarinic acetylcholine receptor M1 (Homo sapiens) (P11229 whole entry, looked up): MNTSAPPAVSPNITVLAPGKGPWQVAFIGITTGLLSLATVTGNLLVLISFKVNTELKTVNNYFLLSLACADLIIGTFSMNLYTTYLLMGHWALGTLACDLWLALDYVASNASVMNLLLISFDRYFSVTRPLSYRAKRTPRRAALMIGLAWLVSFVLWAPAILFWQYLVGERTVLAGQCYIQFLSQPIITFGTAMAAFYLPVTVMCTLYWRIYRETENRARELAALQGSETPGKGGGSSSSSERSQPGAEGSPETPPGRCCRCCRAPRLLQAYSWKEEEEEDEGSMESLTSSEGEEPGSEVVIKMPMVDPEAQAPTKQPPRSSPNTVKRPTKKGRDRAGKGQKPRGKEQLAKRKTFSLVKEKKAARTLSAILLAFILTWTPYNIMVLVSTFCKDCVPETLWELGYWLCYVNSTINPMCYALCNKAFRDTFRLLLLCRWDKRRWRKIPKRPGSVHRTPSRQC
Sequence of D(2) dopamine receptor (Homo sapiens) (P14416 whole entry, looked up): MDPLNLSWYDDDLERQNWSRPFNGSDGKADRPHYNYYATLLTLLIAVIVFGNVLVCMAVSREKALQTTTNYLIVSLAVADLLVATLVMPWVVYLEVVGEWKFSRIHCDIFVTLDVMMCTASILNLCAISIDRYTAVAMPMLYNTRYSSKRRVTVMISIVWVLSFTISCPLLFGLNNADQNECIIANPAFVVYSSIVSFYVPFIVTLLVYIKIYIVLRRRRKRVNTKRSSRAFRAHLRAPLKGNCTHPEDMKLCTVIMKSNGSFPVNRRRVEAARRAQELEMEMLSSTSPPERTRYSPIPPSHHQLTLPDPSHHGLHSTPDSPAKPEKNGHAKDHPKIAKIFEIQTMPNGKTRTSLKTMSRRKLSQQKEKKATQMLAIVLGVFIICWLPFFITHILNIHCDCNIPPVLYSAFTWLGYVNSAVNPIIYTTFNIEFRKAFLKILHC
Sequence of Gonadotropin-releasing hormone receptor (Homo sapiens) (P30968 whole entry, looked up): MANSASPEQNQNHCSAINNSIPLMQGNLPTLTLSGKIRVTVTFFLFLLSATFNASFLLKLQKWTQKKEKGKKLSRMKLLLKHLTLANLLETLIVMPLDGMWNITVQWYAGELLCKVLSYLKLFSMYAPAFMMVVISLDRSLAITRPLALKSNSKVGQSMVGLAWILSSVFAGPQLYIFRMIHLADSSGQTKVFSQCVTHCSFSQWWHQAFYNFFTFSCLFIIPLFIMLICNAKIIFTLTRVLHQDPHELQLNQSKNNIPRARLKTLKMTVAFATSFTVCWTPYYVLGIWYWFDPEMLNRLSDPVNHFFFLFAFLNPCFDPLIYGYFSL
Sequence of 5-hydroxytryptamine receptor 2A (Homo sapiens) (P28223 whole entry, looked up): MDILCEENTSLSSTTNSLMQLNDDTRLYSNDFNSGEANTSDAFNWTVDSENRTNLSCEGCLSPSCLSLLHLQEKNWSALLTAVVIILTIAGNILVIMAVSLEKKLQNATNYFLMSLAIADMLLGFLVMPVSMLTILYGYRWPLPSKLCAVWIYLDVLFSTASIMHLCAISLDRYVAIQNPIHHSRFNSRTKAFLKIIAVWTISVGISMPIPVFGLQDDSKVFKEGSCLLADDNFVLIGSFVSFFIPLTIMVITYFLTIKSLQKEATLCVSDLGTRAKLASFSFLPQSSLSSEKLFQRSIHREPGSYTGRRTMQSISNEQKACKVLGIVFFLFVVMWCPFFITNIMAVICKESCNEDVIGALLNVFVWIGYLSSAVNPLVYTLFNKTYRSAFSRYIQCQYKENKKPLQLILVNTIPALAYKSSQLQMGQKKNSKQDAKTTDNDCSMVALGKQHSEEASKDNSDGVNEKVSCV
Sequence of KiSS-1 receptor (Homo sapiens) (Q969F8 whole entry, looked up): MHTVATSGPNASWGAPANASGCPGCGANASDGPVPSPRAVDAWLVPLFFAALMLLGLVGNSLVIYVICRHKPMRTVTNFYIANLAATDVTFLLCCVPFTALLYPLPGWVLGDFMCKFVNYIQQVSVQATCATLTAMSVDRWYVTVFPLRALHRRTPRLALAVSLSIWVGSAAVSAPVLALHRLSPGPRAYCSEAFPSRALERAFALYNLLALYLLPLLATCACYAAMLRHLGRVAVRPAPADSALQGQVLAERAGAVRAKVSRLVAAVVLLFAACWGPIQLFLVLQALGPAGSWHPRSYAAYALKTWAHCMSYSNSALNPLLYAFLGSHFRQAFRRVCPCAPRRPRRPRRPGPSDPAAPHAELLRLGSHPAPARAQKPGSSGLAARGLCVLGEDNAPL

CCCCCCCCCCCCCCCBr
not listed: [19]
inactive: all other assays above

CN1CCN(C)CC1
not listed: [10] | [19]
inactive: all other assays above

CC/C=C1/OC(=O)c2ccccc21
not listed: [19]
inactive: all other assays above

COc1ccnc2c1CCCCC2S(=O)c1nc2ccccc2[nH]1 (centres undefined)
not listed: [7]
inactive: all other assays above

Oc1ccc(Cc2ccccc2)cc1
not listed: [11] | [14] | [15]
inactive: all other assays above

CCCCCC[C@@H](O)C/C=C\CCCCCCCC(=O)OC
not listed: [12] | [19]
inactive: all other assays above
